Laboratory results taken from the supplement of paper PMC10849652.
Of roughly 8,800 targets only a part is listed; those with a hit were picked by preference. About 0.5% of all pairs of compound and target were hits.

Legend:
Assay in all cases: log2 fold change, soluble protein after heating vs DMSO (PISA); higher = thermal stabilisation; K562 lysate, 10 uM; active = over 0.2 and 3.5 SD of the protein, either way, in both replicates (recomputed)
erlotinib = compound: C#Cc1cccc(Nc2ncnc3cc(OCCOC)c(OCCOC)cc23)c1 [erlotinib]
In short: (§1)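 A 30 min treatment with 10 μM compound was applied to crude K562 extract at 1 mg/mL protein in PBS pH 7.4 with 1 mM MgCl2. Heating for 3 min spanned 48°C-58°C, after which aliquots were pooled, adjusted to 0.5% NP-40 at 4°C and spun at 21,000xg for 90 min. TMTpro 16plex LC-MS/MS of the supernatant, with channel sums equalised, gave values recorded as log-two fold change in thermal stability against solvent controls, from duplicates.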

[1] = compound: C/C(=N\NC(=O)C1=CC(=CC=C1)S(=O)(=O)N2CCOCC2)/C3=C(C=CC(=C3)Cl)O
In short: as §1

[2] = compound: C1=CC(=CC=C1C2=NC3=C(N2)C=C(C=C3)C(=O)N)OC4=CC=C(C=C4)Cl
In short: as §1

[3] = compound: C1=CC2=C(C=CC(=C2)/C=C\3/C(=O)NC(=NCC4=CC=CS4)S3)N=C1
In short: as §1

[4] = compound: C1=CC2=NC=CN=C2C=C1/C=C/3\C(=O)NC(=O)S3
In short: as §1

[5] = compound: C1=CC=C(C=C1)C2=NC(=C(N2)C3=CC=NC=C3)C4=CC(=C(C=C4)Cl)O
In short: as §1

[6] = compound: C1=CC=C2C(=C1)C3=NNC4=CC=CC(=C43)C2=O
In short: as §1

[7] = compound: C1CCN(C1)C(=O)NC2=CC=CC(=C2)NC3=NC=C(C(=N3)NCCC4=CN=CN4)Br
In short: as §1

[8] = compound: C1CN(CCC1(CC2=CC=C(C=C2)Cl)N)C3=NC=NC4=C3C=CN4
In short: as §1

IRAK-1-4 Inhibitor I = compound: C1COCCN1CCN2C3=CC=CC=C3N=C2NC(=O)C4=CC(=CC=C4)[N+](=O)[O-] [IRAK-1-4 Inhibitor I]
In short: as §1

Measured: log2 fold change

ANP32A (UniProt P39687)
Sequence of UniProt P39687 (P39687 whole entry, looked up): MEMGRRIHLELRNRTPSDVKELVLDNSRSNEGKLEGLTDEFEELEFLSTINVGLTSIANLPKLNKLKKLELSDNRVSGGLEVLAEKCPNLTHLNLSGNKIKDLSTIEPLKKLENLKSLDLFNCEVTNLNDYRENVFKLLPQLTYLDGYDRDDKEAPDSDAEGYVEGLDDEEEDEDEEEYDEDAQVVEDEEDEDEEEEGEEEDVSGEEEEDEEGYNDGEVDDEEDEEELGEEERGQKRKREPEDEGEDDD
inactive: erlotinib -0.147 | [1] 0.075 | [2] -0.199 | [3] -0.012 | [4] 0.012 | [5] 0.006 | [6] 0.018 | [7] 0.026 | [8] -0.008 | IRAK-1-4 Inhibitor I 0.013

ACADM isoform 2 (UniProt P11310)
Sequence of UniProt P11310 (P11310 whole entry, looked up): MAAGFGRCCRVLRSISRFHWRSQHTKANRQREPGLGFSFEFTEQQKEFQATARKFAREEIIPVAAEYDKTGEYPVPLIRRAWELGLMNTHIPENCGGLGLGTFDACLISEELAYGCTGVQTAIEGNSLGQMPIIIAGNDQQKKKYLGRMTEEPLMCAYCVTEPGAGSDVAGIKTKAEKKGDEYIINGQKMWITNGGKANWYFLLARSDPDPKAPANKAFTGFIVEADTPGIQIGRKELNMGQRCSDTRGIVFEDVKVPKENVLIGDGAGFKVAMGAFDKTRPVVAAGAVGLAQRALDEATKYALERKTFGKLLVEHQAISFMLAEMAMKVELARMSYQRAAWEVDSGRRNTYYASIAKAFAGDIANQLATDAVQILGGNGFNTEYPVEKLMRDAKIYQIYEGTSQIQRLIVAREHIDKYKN
inactive: erlotinib -0.088 | [1] 0.049 | [2] -0.034 | [3] 0.23 | [4] 0.085 | [5] 0.101 | [6] -0.032 | [7] -0.032 | [8] -0.003 | IRAK-1-4 Inhibitor I -0.007

ACSL4 (UniProt O60488)
Sequence of UniProt O60488 (O60488 whole entry, looked up): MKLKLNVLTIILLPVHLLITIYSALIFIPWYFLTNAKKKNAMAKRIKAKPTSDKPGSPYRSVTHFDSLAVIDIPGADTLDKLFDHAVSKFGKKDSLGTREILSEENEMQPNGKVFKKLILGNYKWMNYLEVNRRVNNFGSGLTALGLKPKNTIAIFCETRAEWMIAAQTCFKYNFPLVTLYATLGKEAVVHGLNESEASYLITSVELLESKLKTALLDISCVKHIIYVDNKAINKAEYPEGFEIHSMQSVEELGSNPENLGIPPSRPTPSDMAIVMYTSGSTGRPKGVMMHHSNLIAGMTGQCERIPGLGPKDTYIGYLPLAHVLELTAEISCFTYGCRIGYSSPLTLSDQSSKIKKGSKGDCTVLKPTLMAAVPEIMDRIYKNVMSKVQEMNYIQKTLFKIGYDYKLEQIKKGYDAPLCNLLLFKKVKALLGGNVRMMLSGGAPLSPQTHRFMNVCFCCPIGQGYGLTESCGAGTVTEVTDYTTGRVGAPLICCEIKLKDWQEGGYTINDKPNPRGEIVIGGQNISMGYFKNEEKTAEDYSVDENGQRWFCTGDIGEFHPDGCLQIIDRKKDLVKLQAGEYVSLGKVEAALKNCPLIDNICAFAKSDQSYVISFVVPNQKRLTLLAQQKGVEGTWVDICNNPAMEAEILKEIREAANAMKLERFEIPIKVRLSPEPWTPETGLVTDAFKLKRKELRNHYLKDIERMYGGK
inactive: erlotinib 0.004 | [1] -0.074 | [2] -0.053 | [3] 0.062 | [4] 0.022 | [5] -0.014 | [6] -0.032 | [7] -0.065 | [8] -0.007 | IRAK-1-4 Inhibitor I 0.04

ARAP1 (UniProt Q96P48)
inactive: erlotinib 0.003 | [1] -0.164 | [2] -0.041 | [3] 0.024 | [4] 0.022 | [5] 0.022 | [6] 0.013 | [7] -0.01 | [8] -0.007 | IRAK-1-4 Inhibitor I 0.008

ALDH18A1 (UniProt P54886)
inactive: erlotinib 0.029 | [1] -0.039 | [2] -0.017 | [3] 0.02 | [4] -0.015 | [5] -0.016 | [6] -0.025 | [7] -0.022 | [8] 0.001 | IRAK-1-4 Inhibitor I -0.006

APAF1 (UniProt O14727)
Sequence of UniProt O14727 (O14727 whole entry, looked up): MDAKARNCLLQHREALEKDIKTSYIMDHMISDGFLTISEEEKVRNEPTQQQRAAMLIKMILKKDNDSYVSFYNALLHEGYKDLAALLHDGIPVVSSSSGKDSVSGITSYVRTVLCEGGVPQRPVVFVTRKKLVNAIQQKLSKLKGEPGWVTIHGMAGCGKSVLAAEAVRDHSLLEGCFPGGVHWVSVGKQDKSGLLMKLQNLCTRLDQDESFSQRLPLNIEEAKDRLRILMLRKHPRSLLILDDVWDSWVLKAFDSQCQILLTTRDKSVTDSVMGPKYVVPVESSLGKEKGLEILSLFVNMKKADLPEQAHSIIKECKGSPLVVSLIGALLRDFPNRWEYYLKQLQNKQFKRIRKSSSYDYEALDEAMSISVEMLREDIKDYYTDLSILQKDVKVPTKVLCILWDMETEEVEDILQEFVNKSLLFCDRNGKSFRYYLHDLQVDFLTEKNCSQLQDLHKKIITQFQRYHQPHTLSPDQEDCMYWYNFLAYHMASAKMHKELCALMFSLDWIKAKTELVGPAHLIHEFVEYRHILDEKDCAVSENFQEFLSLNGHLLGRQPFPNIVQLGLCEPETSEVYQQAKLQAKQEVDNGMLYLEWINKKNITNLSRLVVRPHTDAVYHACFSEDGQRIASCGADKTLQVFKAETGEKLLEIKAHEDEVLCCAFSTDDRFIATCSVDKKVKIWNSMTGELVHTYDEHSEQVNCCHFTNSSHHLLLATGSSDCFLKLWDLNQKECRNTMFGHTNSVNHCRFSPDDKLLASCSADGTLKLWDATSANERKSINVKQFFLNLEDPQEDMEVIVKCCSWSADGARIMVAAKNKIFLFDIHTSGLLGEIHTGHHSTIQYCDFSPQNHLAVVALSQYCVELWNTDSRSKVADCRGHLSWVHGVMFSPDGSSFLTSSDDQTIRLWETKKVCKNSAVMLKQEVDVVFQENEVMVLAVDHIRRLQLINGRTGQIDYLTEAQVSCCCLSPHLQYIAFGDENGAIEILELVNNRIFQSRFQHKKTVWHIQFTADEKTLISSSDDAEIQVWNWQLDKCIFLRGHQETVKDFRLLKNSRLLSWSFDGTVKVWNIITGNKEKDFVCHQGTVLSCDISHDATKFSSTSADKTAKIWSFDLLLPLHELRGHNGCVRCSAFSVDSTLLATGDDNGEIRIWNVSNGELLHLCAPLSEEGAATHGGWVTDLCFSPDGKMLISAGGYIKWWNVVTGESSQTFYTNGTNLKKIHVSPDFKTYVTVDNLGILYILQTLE
inactive: erlotinib 0.005 | [1] 0.084 | [2] -0.054 | [3] 0.019 | [4] -0.016 | [5] -0.029 | [6] -0.003 | [7] 0.022 | [8] 0.015 | IRAK-1-4 Inhibitor I -0.021

ARHGAP25 isoform 4 (UniProt P42331)
inactive: erlotinib 0.029 | [1] 0.045 | [2] 0.026 | [3] -0.031 | [4] -0.031 | [5] -0.002 | [6] -0.029 | [7] 0.007 | [8] 0.034 | IRAK-1-4 Inhibitor I -0.006

ABCC5 (UniProt O15440)
inactive: erlotinib 0.059 | [1] -0.581 | [2] 0.057 | [3] -0.028 | [4] -0.127 | [5] -0.112 | [6] -0.248 | [7] -0.038 | [8] 0.072 | IRAK-1-4 Inhibitor I -0.067

ACOX1 isoform 2 (UniProt Q15067)
inactive: erlotinib -0.01 | [1] -0.023 | [2] 0.007 | [3] 0.007 | [4] 0.01 | [5] 0.011 | [6] -0.017 | [7] -0.007 | [8] 0.024 | IRAK-1-4 Inhibitor I 0.081

ABHD12 isoform 2 (UniProt Q8N2K0)
Sequence of UniProt Q8N2K0 (Q8N2K0 whole entry, looked up): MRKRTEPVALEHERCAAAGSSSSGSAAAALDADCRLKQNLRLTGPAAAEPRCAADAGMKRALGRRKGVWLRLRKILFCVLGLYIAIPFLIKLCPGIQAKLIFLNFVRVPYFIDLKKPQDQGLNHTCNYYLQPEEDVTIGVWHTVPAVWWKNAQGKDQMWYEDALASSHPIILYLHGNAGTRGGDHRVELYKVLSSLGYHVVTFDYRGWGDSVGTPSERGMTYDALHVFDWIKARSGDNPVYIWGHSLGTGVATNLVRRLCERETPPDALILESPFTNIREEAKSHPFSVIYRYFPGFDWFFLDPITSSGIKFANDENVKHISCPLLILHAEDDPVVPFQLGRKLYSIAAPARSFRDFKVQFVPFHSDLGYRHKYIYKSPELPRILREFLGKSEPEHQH
inactive: erlotinib -0.027 | [1] -0.031 | [2] -0.062 | [3] 0.074 | [4] 0.037 | [5] -0.064 | [6] 0 | [7] -0.03 | [8] 0.048 | IRAK-1-4 Inhibitor I 0.014

ARMC6 (UniProt Q6NXE6)
Sequence of UniProt Q6NXE6 (Q6NXE6 whole entry, looked up): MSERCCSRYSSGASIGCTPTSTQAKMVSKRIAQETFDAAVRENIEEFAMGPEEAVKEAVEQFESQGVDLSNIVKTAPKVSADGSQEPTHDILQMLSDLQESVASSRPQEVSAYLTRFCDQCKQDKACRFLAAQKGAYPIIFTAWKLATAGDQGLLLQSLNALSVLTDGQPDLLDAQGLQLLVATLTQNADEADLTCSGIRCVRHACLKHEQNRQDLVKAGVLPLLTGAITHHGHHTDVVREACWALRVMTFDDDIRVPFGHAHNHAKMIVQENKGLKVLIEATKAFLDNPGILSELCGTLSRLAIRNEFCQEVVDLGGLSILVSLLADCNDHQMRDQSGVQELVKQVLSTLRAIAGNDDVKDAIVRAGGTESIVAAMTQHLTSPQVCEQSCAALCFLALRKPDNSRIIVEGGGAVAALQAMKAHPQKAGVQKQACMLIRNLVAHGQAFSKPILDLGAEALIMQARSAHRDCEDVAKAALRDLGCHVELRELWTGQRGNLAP
inactive: erlotinib 0.012 | [1] -0.026 | [2] -0.093 | [3] 0.022 | [4] 0.04 | [5] 0.006 | [6] -0.027 | [7] 0.021 | [8] -0.031 | IRAK-1-4 Inhibitor I -0.005

ARHGEF1 (UniProt M0QZR4)
inactive: erlotinib 0.018 | [1] 0.024 | [2] -0.023 | [3] 0.002 | [4] 0.027 | [5] 0.001 | [6] -0.041 | [7] -0.004 | [8] -0.022 | IRAK-1-4 Inhibitor I -0.031

ACYP1 (UniProt P07311)
Sequence of UniProt P07311 (P07311 whole entry, looked up): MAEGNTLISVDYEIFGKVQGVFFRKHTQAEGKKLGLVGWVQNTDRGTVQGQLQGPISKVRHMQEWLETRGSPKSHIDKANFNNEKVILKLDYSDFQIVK
inactive: erlotinib -0.032 | [1] 0.028 | [2] -0.007 | [3] -0.02 | [4] -0.008 | [5] -0.017 | [6] -0.01 | [7] 0.024 | [8] -0.004 | IRAK-1-4 Inhibitor I 0.013

AK1 (UniProt P00568)
Sequence of UniProt P00568 (P00568 whole entry, looked up): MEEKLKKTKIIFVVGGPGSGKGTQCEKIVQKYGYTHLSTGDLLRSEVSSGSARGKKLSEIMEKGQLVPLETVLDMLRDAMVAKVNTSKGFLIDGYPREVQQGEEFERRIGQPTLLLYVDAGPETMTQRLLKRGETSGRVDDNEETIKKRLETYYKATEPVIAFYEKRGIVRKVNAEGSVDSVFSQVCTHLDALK
inactive: erlotinib -0.023 | [1] 0.002 | [2] 0.014 | [3] -0.036 | [4] 0.002 | [5] -0.004 | [6] 0.047 | [7] 0.067 | [8] -0.003 | IRAK-1-4 Inhibitor I -0.002

ASB6 (UniProt Q9NWX5)
inactive: erlotinib 0.038 | [1] -0.311 | [2] 0.04 | [3] -0.094 | [4] -0.005 | [5] 0.06 | [6] 0.092 | [7] -0.053 | [8] 0.327 | IRAK-1-4 Inhibitor I 0.002

AIMP2 (UniProt Q13155)
Sequence of UniProt Q13155 (Q13155 whole entry, looked up): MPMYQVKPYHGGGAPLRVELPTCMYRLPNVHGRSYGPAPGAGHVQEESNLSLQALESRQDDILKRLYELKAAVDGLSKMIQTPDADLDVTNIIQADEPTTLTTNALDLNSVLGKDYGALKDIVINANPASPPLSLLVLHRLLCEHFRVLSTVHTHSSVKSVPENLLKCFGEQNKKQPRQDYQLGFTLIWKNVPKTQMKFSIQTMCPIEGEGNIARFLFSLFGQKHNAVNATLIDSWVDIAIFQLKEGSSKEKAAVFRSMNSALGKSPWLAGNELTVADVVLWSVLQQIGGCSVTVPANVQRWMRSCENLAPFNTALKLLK
inactive: erlotinib 0.021 | [1] 0.062 | [2] -0.01 | [3] 0.006 | [4] 0.002 | [5] -0.016 | [6] -0.001 | [7] 0.014 | [8] -0.036 | IRAK-1-4 Inhibitor I 0.008

ARHGEF2 (UniProt Q92974)
inactive: erlotinib -0.006 | [1] -0.041 | [2] -0.014 | [3] -0.017 | [4] 0.002 | [5] 0.039 | [6] -0.007 | [7] -0.051 | [8] -0.018 | IRAK-1-4 Inhibitor I -0.005

ACIN1 (UniProt E7EQT4)
inactive: erlotinib 0.001 | [1] -0.16 | [2] 0 | [3] 0.05 | [4] -0.027 | [5] -0.057 | [6] -0.009 | [7] 0.008 | [8] -0.027 | IRAK-1-4 Inhibitor I 0.012

ANXA11 (UniProt P50995)
inactive: erlotinib 0.015 | [1] 0.031 | [2] 0.025 | [3] -0.022 | [4] 0.017 | [5] -0.079 | [6] -0.016 | [7] 0.011 | [8] 0.033 | IRAK-1-4 Inhibitor I 0.006

ACIN1 isoform 5 (UniProt Q9UKV3)
inactive: erlotinib -0.011 | [1] -0.025 | [2] -0.023 | [3] -0.028 | [4] -0.037 | [5] 0.001 | [6] -0.001 | [7] -0.006 | [8] -0.007 | IRAK-1-4 Inhibitor I -0.006

AKR1B1 (UniProt P15121)
inactive: erlotinib -0.044 | [1] -0.001 | [2] -0.006 | [3] 0.012 | [4] -0.009 | [5] -0.047 | [6] -0.044 | [7] -0.043 | [8] -0.003 | IRAK-1-4 Inhibitor I -0.021

APOB (UniProt P04114)
inactive: erlotinib -0.028 | [1] -0.001 | [2] -0.032 | [3] -0.029 | [4] -0.021 | [5] 0 | [6] -0.055 | [7] -0.067 | [8] 0.015 | IRAK-1-4 Inhibitor I 0.097

AP4B1 (UniProt Q9Y6B7)
Sequence of UniProt Q9Y6B7 (Q9Y6B7 whole entry, looked up): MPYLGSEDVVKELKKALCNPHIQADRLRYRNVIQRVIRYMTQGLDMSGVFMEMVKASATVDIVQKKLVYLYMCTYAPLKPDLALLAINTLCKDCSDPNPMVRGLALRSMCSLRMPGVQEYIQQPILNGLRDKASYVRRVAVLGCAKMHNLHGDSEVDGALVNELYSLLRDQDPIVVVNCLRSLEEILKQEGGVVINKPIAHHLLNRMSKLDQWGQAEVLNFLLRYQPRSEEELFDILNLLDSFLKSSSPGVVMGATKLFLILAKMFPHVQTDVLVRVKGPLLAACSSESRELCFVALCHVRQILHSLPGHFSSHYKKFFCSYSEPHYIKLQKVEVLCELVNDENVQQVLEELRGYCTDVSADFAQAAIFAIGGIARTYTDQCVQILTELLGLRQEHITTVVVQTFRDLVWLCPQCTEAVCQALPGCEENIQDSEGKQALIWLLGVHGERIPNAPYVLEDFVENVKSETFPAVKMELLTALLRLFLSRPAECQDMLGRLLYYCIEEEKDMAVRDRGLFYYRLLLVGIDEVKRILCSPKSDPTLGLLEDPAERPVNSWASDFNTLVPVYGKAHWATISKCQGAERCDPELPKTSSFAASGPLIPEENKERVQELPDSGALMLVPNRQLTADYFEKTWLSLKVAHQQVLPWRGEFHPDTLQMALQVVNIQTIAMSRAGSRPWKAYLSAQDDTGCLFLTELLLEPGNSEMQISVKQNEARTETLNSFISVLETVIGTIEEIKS
inactive: erlotinib 0.021 | [1] -0.038 | [2] 0.016 | [3] 0.096 | [4] 0.038 | [5] 0.019 | [6] -0.022 | [7] -0.018 | [8] 0.188 | IRAK-1-4 Inhibitor I 0.013

ALDH5A1 isoform 2 (UniProt P51649)
inactive: erlotinib -0.005 | [1] 0.045 | [2] 0.024 | [3] -0.009 | [4] 0.006 | [5] 0.013 | [6] -0.026 | [7] -0.013 | [8] -0.002 | IRAK-1-4 Inhibitor I -0.012

AKAP8 (UniProt O43823)
inactive: erlotinib -0.015 | [1] 0.002 | [2] 0.038 | [3] -0.005 | [4] -0.04 | [5] 0.045 | [6] -0.047 | [7] 0.044 | [8] 0 | IRAK-1-4 Inhibitor I 0.089

ANKRD30B (UniProt Q9BXX2)
inactive: erlotinib 0.077 | [1] 0.106 | [2] -0.053 | [3] -0.115 | [4] 0.005 | [5] -0.032 | [6] -0.047 | [7] -0.006 | [8] 0.124 | IRAK-1-4 Inhibitor I 0.095

ACACA isoform 4 (UniProt Q13085)
inactive: erlotinib 0.024 | [1] 0.039 | [2] -0.029 | [3] -0.012 | [4] 0.011 | [5] 0.019 | [6] -0.047 | [7] 0.003 | [8] 0.024 | IRAK-1-4 Inhibitor I 0.005

ABCF3 (UniProt Q9NUQ8)
inactive: erlotinib 0.005 | [1] 0.013 | [2] -0.049 | [3] 0.011 | [4] 0.009 | [5] -0.011 | [6] -0.065 | [7] 0.022 | [8] -0.033 | IRAK-1-4 Inhibitor I -0.037

ABHD11 (UniProt Q8NFV4)
inactive: erlotinib -0.064 | [1] -0.049 | [2] 0.001 | [3] 0.057 | [4] -0.008 | [5] 0.171 | [6] 0.011 | [7] -0.047 | [8] 0.015 | IRAK-1-4 Inhibitor I -0.014

ALKBH4 (UniProt Q9NXW9)
inactive: erlotinib 0.014 | [1] -0.073 | [2] 0.026 | [3] -0.011 | [4] 0.017 | [5] -0.052 | [6] -0.069 | [7] 0 | [8] 0.019 | IRAK-1-4 Inhibitor I 0.003
